Experimental data from PubChem BioAssay (EPA / NIEHS).
Activity calls are given as the source filed them. Rule for the calls: active = hit-call score of the fitted dose curve at least 0.9, where 1 is the maximum; inactive = score below 0.9.

Each compound was assayed on CYP4A11 (gene 1579) (assay: LTEA_HepaRG_CYP4A11: Life Technologies and Expression Analysis (LTEA) Assay for CYP4A11 using HepaRG (AID 2283486)). Conditions: mRNA level, 48 h; actives raise or lower the signal.
Protocol: LTEA_HepaRG is a cell based, multiplexed-readout assay that uses HepaRG, a human liver cell line, with measurements taken at 48 hours after chemical dosing on a 96-well plate.LTEA_HepaRG_CYP4A11 is one of 102 assay component(s) measured in the LTEA HepaRG cell culture assay. It is a marker of NR mediated metabolism.Data from the assay component LTEA_HepaRG_CYP4A11 was analyzed into 1 endpoint. This assay endpoint, LTEA_HepaRG_CYP4A11, was analyzed with bidirectional fitting relative to DMSO as the negative control and baseline of activity. Using a type of inducible reporter, measures of mRNA induction for gain or loss-of-signal activity can be used to understand regulation of transcription factor activity. To generalize the intended target to other relatable targets, this assay endpoint is annotated to the cyp intended target family, where the subfamily is xenobiotic metabolism.
A total of 1060 chemcials from the ToxCast library were tested in eight-point concentration-response experiments. Cell culture and cytotoxicity assays were conducted at Thermo Fisher Scientific's Custom Services facility (Madison, WI). A single lot of human HepaRG cells (Thermo Fisher Scientific, Frederick, MD) was used for the cell culture experiments. 96-well format collagen type I coated plates of human HepaRG cells were prepared using established methods. Briefly, cryopreserved HepaRG cells were thawed, plated at a density of approximately 100,000 cells/well in HepaRG Thaw, Plate, and General Purpose media (HPRG770, Thermo Fisher Scientific), and incubated for 48 hours. 0.5% DMSO was selected as vehicle control to balance the requisite need of DMSO in HepaRG cultures to maintain differentiation (for example, baseline metabolism, proportions of hepatocytes vs. cholangiocytes), while enabling further hepatic receptor pathway activation (for example, PXR and CAR) in response to chemical exposure. 48 hours after plating, the culture medium was replaced with HepaRG Serum-Free Incudtion Media. Cells were exposed to each test chemical in duplicate and maintained in CO2 incubators for another 48 hours. Chemical plates were thawed to room temperature and 200x concentrations of treatment groups were prepared. 8-point conentration-reponse curves were made with the highest exposure at 100 uM, followed by half-log dilutions, all in 0.5% DMSO. Each test plate contained variouse controls, induction positive controls (1mM phenobarbital), cytotoxicity positive controls ([…] aflatoxin B1), vehicle controls (0.5% DMSO), and total lysis controls (0.5% DMSO). Cell morphology images were taken using an Essen IncuCyte FLR automated microscope, with six 96-well plates imaged in about 24 minutes. Images were captured and exported and JPEG files. Spent culture media was transfered to black-well plates for the LDH assay, and remaining media was sorted at -80 C for later use. Cells were treated with RLT buffer and frozen until shipped for gene expression analysis. Total RNA was isolated from the cell suspension in 75 uL of Buffer RLT (Qiagen, Germantown, MD 20874) by Quintiles/Expression Analysis (Durham, NC) using a custom isolation procedure. Total RNA from each plate well was transferred to a preamplification plate. Fluidigm's 96.96 Dynamic ArrayTM (Fluidigm, Amsterdam, the Netherlands) technology was used for gene expression analyses by quantitative reverse transcription polymerase chain reaction (qRT-PCR, performed by Quintiles/Expression Analysis, Durham, NC)89. Standard TaqManTM Assays (Applied Biosystems/ThermoFisher Scientific, Foster City, CA) were used to assess the expression of 93 genes selected based on their selectivity and sensitivity to important hepatic receptors known to be modulated by environmental chemicals; importance in human hepatocyte functionality; and hepatotoxicity. […]

Row | SMILES | outcome | AC50
1 | CC1(C)CC(N=C=O)CC(C)(CN=C=O)C1 (stereo not given) | inactive | 
2 | CCOc1ccc2c(c1)C(C)=CC(C)(C)N2 | inactive | 
3 | CCCCC(CC)COC(=O)CC(C(=O)OCC(CC)CCCC)S(=O)(=O)O (stereo not given) | inactive | 
4 | Cc1ccc(N(C)C)cc1 | inactive | 
5 | COC(=O)c1ccc(O)cc1 | inactive | 
6 | Cc1ccc2ncccc2c1 | inactive | 
7 | CCCCCCCCCCCCCCCC | inactive | 
8 | Cc1ccc(C(C)C)c(O)c1 | inactive | 
9 | CCCCCCCCCCCCCO | inactive | 
10 | NCC1(Cc2noc(=O)[nH]2)CCCCC1 | inactive | 
11 | CNCc1cc(F)ccc1Oc1ccc(Cl)c(Cl)c1 |  | 75.5 µM (active)
12 | Cc1cc(NC(=O)C(=O)O)cc(C)c1Oc1ccc(O)c2c1CCC2 |  | 0.00589 µM (active)
13 | COc1ccc(S(=O)(=O)N2C(=O)[C@@](c3ccccc3OC)(N3C[C@H](O)C[C@H]3C(=O)N(C)C)c3cc(Cl)ccc32)c(OC)c1 |  | 26.6 µM (active)
14 | CCOC(=O)C(C)(C)Oc1ccc(Cl)cc1 |  | 27.6 µM (active)
15 | Cc1cccc(Nc2cc(Cl)nc(SCC(=O)O)n2)c1C |  | 4.63 µM (active)
16 | NCCO | inactive | 
17 | O=c1[nH]cc(F)c(=O)[nH]1 |  | 51 µM (active)
18 | Nc1nc(N)c2nc(CNc3ccc(C(=O)N[C@@H](CCC(=O)O)C(=O)O)cc3)cnc2n1 | inactive | 
19 | CCCCCC(=O)O | inactive | 
20 | Clc1cc(Cl)c(Cl)cc1Cl | inactive | 

Row | SMILES | outcome | AC50
21 | Cc1nc(-c2ccc3c(c2)CCN(CCC2CCC(NC(=O)/C=C/c4ccc(F)cc4)CC2)CC3)no1 (stereo not given) | inactive | 
22 | CCCc1cc(=O)[nH]c(=S)[nH]1 | inactive | 
23 | Oc1ccc2ccccc2c1N=Nc1ccccc1 |  | 27.1 µM (active)
24 | CCCCCCCC=O | inactive | 
25 | CC(=O)OCCOCCOCCOC(C)=O | inactive | 
26 | CC1=C(/C=C/C(C)=C/C=C/C(C)=C/CO)C(C)(C)CCC1 |  | 15.5 µM (active)
27 | COc1ccc2c(c1)c(CC(=O)O)c(C)n2C(=O)c1ccc(Cl)cc1 | inactive | 
28 | Cc1ccccc1Cl | inactive | 
29 | CCCCCCC(=O)OCC | inactive | 
30 | Cc1nc(C)nc(N2C[C@@H](C)N(c3ccnc([C@@H](C)O)n3)[C@@H](C)C2)n1 |  | 9.39 µM (active)
31 | O=[N+]([O-])C(CO)(CO)CO | inactive | 
32 | C=CCOC(=O)c1ccccc1C(=O)OCC=C | inactive | 
33 | COCCOC[C@H](CC1(C(=O)NC2CCC(C(=O)O)CC2)CCCC1)C(=O)Oc1ccc2c(c1)CCC2 (stereo not given in full) | inactive | 
34 | Nc1ccccc1N |  | 66.5 µM (active)
35 | OC[C@@H](O)[C@@H](O)[C@H](O)[C@H](O)CO | inactive | 
36 | O=C(N[C@@H](Cc1ccccc1)[C@@H](O)C(=O)N1C[C@@H](O)[C@@H](O)C1)c1cc2cc(Cl)ccc2[nH]1 |  | 89.9 µM (active)
37 | Cc1ccc(Cl)cc1 | inactive | 
38 | CCCCCCOCCO | inactive | 
39 | Oc1ccc2c(c1)OC[C@@H](N1CCC(O)(c3ccc(F)cc3)CC1)[C@H]2O | inactive | 
40 | Nc1ccc2c(c1)C(=O)c1ccccc1C2=O |  | 29 µM (active)
